# Reference: PubChem BioAssay AID651820 (National Center for Advancing Translational Sciences (NCATS), 2012)
# Among all 340,000 compounds or so, about 12,000 (3.5%) were called active. About 18% were inconclusive and are not listed. This excerpt belongs to a sample that is enriched for actives. More than one record can exist for a structure, and the calls need not agree. Unmarked numbers belong to inactive results. Calls come from the whole dose curve; as a rule, active = well fitted inhibition curve with a large enough effect; inconclusive = small, poorly fitted or top-dose-only effect, or another doubt; inactive = no such curve, though single readings can be large or run the other way.
# Assay: qHTS Assay for Inhibitors of Hepatitis C Virus (HCV)
# Conditions: Huh7.5.1 HCVcc-Cre infection, luciferase reporter, 44 h; series mostly up to 41.8 µM; activity change, negative = inhibition: at the top concentration
# How it was run: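 Seed cells (1,000/well) for 4 h; treat with compound and infect with HCVcc-Cre, moi about 0.5. Incubate 44 h, then detect luciferase activity.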
# % is set by controls: 0 for no effect and ±100 for the full control effect; potency is the fitted concentration of half-maximal effect.
Compound,"activity change, negative = inhibition",Potency
CC1(C)Cc2cccc(OCC(N)=O)c2O1,8.67%,–
CCN(CC)S(=O)(=O)c1ccc(CNC(=O)CN2C(=O)NC3(CCc4ccccc43)C2=O)cc1 (configuration not stated),8.18%,–
Cc1cc(C(=O)COc2ccccc2Cl)c(C)n1C1CC1,-11.2%,–
CC1CCN(C(=O)COC(=O)c2cc(S(=O)(=O)N3CCOCC3)ccc2Cl)CC1,9.19%,–
COc1ccc(NS(=O)(=O)c2ccc(C(=O)Nc3c(C)n(C)n(-c4ccccc4)c3=O)cc2)cc1,23.2%,–
COC(=O)c1ccc(-c2c(-c3ccccc3)ncc3cc(OC)c(OC)cc23)cc1,-3.02%,–
O=C(Nc1ccc(N2CCN(C(=O)c3cccs3)CC2)cc1)c1cccnc1Cl,-12.3%,–
CCOc1cc(C=NNC(=O)CCCC(=O)NN=Cc2ccc(O)c(OCC)c2)ccc1O,11.1%,–
CN(CC(=O)Nc1ccc(Cl)c(C(F)(F)F)c1)C(=O)CCC(=O)c1ccccc1,–,11.2 µM (active)
CC(=O)N1c2ccc(S(=O)(=O)N3CCCC(C(=O)NCc4ccc(Cl)cc4)C3)cc2CC1C (configuration not stated),–,5.62 µM (active)
O=C(OCCOc1ccccc1F)c1cc(S(=O)(=O)N2CCOCC2)ccc1F,-3.68%,–
CC(=O)Nc1cccc(C(=O)Nc2nc(C)cs2)c1,-2.74%,–
Cc1ccc(C(=O)CCC(=O)N(C)CC(=O)Nc2c(Cl)cccc2Cl)cc1,-24.2%,–
CCOC(=O)N1CCN(C(=O)c2cc3c(-c4ccc(Cl)cc4)nn(C)c3s2)CC1,-20%,–
COc1ccc(-n2c(-c3ccc(OC)c(OC)c3)n[nH]c2=S)cc1,5.22%,–
CCCc1nc(NCc2ccc3c(c2)OCO3)c2nnn(Cc3ccccc3Cl)c2n1,9.92%,–
O=C(NCc1ccccc1)c1ccc(S(=O)(=O)Nc2cccc(C(F)(F)F)c2)cc1,-10.9%,–
C/C(=N\Nc1ccc(Cl)nn1)c1ccccc1O,–,0.501 µM (active)
CC[C@@]1(C(=O)OC)N[C@H](CN(C)C(C)=O)[C@@H]2C(=O)N(C)C(=O)[C@@H]21,18.4%,–
O=C(NCC1CCCCC1)c1cc(S(=O)(=O)N2CCCCC2)ccc1N1CCOCC1,6.19%,–
COc1c(C)cc(C(=O)C2CCCN(S(=O)(=O)c3c(C)noc3C)C2)cc1C (configuration not stated),–,10 µM (active)

Compound,"activity change, negative = inhibition",Potency
O=C(NCc1cccnc1)c1cc(S(=O)(=O)N2CCOCC2)c(Cl)cc1Cl,10.9%,–
Cc1ccc(S(=O)(=O)N2CCCC(C(=O)N3CCN(C)CC3)C2)cc1 (configuration not stated),8.03%,–
CCc1cc2c(NC(Cc3ccccc3)C(=O)O)ncnc2s1 (configuration not stated),8.03%,–
Cc1noc(C)c1NC(=O)Nc1ccc2c(c1)C(=O)N([C@H](C)CO)C[C@H](C)[C@@H](CN(C)S(=O)(=O)c1cn(C)cn1)O2,12.7%,–
Cc1cccc(C(=O)NCc2nnc(SC(C)C(=O)Nc3nnc(C)s3)n2C)c1 (configuration not stated),-37%,–
Brc1ccc(OCCn2ccnc2)cc1,18.5%,–
CC1CC(=NNC(=O)C2COc3ccccc3O2)CC(C)(C)C1 (configuration not stated),-16.6%,–
Cc1nc(C)c(-c2csc(NCCc3ccccc3)n2)s1,–,2.82 µM (active)
COc1ccc(/C=C2/C(=O)N(c3ccccc3)N=C2C)c(OC)c1,19%,–
C#CC(C)(C)NC(=O)CSc1nc2c(c(=O)n(C)c(=O)n2C)n1CCCC,-15.9%,–
CC(=O)c1ccc(NC(=O)CCNS(=O)(=O)c2cc(Br)cnc2N)cc1,-1.13%,–
CCOc1ccc(-c2nc(N)ncc2-c2ccccc2OC)c(O)c1,-9.58%,–
CN(C)[C@@H]1C(=O)C(C(N)=O)=C(O)[C@@]2(O)C(=O)C3=C(O)c4c(O)ccc(Cl)c4[C@@H](O)[C@H]3C[C@@H]12,0.778% [at 8.37 µM],2.82 µM (active)
COC(=O)CC(CC(=O)OC)n1cccc1,12.6%,–
Cc1ccc(C(=O)NCCNC(=O)c2cnccn2)cc1,4.04%,–
Cc1cc(N2CCOCC2)nc(-c2ccc(Br)cc2)n1,–,10 µM (active)
Cc1ccccc1CSCCNC(=O)c1ccc(Cl)c(S(=O)(=O)N2CCOCC2)c1,–,11.2 µM (active)
Clc1ccc(Cn2ncc3c(NCc4cccnc4)ncnc32)cc1,–,11.2 µM (active)
O=C(COC(=O)c1ccc(F)c(S(=O)(=O)N2CCOCC2)c1)NCc1ccc2c(c1)OCO2,-4.34%,–
c1ccc2c(c1)OC1OC2Oc2ccccc21,30.9%,–
Cc1nn(C(C)C(=O)N2CCOCC2)c(=O)c2nn(-c3ccccc3)c(C)c12 (configuration not stated),-2.95%,–

Compound,"activity change, negative = inhibition",Potency
COc1cc(OC)cc(C(=O)NNC(=O)CCOc2ccccc2OC)c1,13.4%,–
COc1ccc(N2CCN(S(=O)(=O)c3cc4c5c(c3)C(C)C(=O)N5CCC4)CC2)cc1 (configuration not stated),0.733% [at 8.37 µM],–
O=C(C1CCCO1)N1CCN(C(=S)Nc2cccc(Cl)c2)CC1 (configuration not stated),14.7%,–
COc1ccc(S(=O)(=O)N2CCOCC2)cc1NC(=O)CC1CC2CCC1C2 (configuration not stated),2.91%,–
O=C1NCC(Nc2ccccc2)C(=O)N1 (configuration not stated),9.38%,–
CCc1cc2c(SCC(=O)Nc3ncc(Cl)c(C)c3Cl)ncnc2s1,-1.3%,–
CCc1nc(NCCO)c(C#N)c2c1CCCC2,-25%,–
CC(=O)Nc1ccc(NC(=O)CSc2nnc(C3CC3)n2-c2ccccc2)cc1,-9.37%,–
OCCCNc1nccc(-c2cc(Nc3cccc(Cl)c3)ncn2)n1,–,2.82 µM (active)
NC(=O)c1ncn([C@@H]2O[C@H](CN=C3NS(=O)(=O)c4ccccc43)[C@@H](O)[C@H]2O)n1,13.5%,–
CCCCNC(=O)N(O)C1N(/N=C/c2ccc(N(C)C)cc2)C(=S)SC1(C)C (configuration not stated),13.8%,–
CCCCn1c(N)c(N(CCC(C)C)C(=O)c2ccc(COc3ccccc3)o2)c(=O)[nH]c1=O,-10.5%,–
CCCOc1ccc(C(=O)CCC(=O)OC(C)C(=O)Nc2ccc(NC(C)=O)cc2)cc1 (configuration not stated),26.7%,–
Clc1ncn(CCOc2ccccc2)c1Cl,29%,–
O=[N+]([O-])c1ccc(COc2ccccc2CN2CCOCC2)cc1,-17.2% [at 8.37 µM],–
CC(=O)N1CCCc2cc(S(=O)(=O)N3CCCC(C(=O)N4CCN(c5cccc(Cl)c5)CC4)C3)ccc21 (configuration not stated),–,3.16 µM (active)
COc1cccc(N2CC(NC(=O)c3ccc4ccccc4c3)CC2=O)c1 (configuration not stated),15.5%,–
O=C(c1ccccc1)N1CCN(c2ccc([N+](=O)[O-])c(NCc3ccco3)c2)CC1,–,8.91 µM (active)
CCOC(=O)C1CCN(c2ccc(C(=O)O)cc2[N+](=O)[O-])CC1,12.9%,–
